Screening results deposited in PubChem by several laboratories.
Sampled rows, rich in hits. Any-hit rate of the full collection: about 5.4%.
Calb FLC: C. albicans growth modulation with fluconazole | C. albicans CaCi-2 (fluconazole-resistant clinical isolate) + fluconazole, Alamar Blue growth, 48 h | growth inhibition, % (no concentration beside the values) | 0.57% of 300,000 active | AID 1979;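 active = growth inhibition above about 58% in most replicates, limit read from the data, passing the limit was not always enough; inconclusive = exactly half the replicates above a set limit; inactive = most replicates below a set limit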;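 also: all wells also contain fluconazole at 8 µg/ml as a sub-toxic cotreatment; 0% = median of DMSO wells and 100% = median of geldanamycin control wells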
MPTP block: blocks calcium-induced mitochondrial swelling; 1.4% of 360,000 active; inhibition, % at 10 µM; isolated mouse mitochondria, Ca2+ swelling absorbance, 30 min;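 active = inhibition of 50% or more, scaled per plate between neutral and stimulator controls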;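 also: 0% = DMSO wells given calcium and 100% = 1 mM EGTA wells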
SKKanGAS inh: inhibitors of SKKanGAS S. pyogenes growth in kanamycin (SK-promoter or general growth effect); BacTiter-Glo, 6 h; inhibition, % at 7.5 µM; 1.3% of 300,000 active; AID 1662;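 active = mean replicate score, as percent of positive control median, at least 50; inconclusive = mean below 50 but one replicate at or above 50; inactive = mean and every replicate below 50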;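 also: strain carries kanamycin resistance gene driven by streptokinase promoter and grows in 40 µg/ml kanamycin; loss of luminescence reflects streptokinase promoter inhibition or plain growth inhibition; 0% = median of DMSO wells and 100% = positive control at its reference dose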
Mdm2-MdmX inh: disrupts the human Mdm2-MdmX interaction; 3% of 330,000 active; SaOS-2 split-luciferase Mdm2/MdmX complementation, luminescence; inhibition, % at 8 µM; O15151+Q00987;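 active = inhibition of at least 50% at 8 µM in the primary screen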
Target sequence (O15151 whole entry, looked up): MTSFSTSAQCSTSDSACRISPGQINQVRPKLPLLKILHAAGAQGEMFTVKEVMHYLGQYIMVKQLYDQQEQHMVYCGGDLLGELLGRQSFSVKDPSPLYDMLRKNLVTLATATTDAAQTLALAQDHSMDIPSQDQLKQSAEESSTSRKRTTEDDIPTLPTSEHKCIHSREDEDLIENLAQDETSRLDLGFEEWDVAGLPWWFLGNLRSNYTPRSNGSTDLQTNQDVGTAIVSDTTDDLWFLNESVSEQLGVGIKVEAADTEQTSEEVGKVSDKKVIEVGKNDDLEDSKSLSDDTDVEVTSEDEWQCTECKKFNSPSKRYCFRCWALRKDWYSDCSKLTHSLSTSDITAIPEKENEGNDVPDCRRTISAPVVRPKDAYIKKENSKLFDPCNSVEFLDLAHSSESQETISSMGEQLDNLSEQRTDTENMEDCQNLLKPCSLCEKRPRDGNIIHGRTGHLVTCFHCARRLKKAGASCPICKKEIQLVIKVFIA
Target sequence (Q00987 whole entry, looked up): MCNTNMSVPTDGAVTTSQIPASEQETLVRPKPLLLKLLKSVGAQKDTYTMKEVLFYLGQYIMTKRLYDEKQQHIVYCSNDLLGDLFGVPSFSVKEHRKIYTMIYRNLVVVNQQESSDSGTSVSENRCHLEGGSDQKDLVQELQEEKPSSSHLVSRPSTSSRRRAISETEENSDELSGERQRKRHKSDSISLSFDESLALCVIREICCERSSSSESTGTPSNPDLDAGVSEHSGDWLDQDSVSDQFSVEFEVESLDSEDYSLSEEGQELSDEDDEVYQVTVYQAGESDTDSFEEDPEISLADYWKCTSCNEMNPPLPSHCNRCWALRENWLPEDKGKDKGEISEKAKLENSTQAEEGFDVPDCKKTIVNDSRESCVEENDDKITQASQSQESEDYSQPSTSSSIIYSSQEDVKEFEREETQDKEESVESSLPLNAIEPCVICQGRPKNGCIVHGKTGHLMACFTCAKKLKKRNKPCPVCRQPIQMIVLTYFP
CSC inhib: blocks cancer stem cells | cancer stem cell-like cells viability, luminescence | inhibition, % at 7.5 µM | 1.1% of 300,000 active | AID 2717; in the data active = inhibition above about 75%; inconclusive = no clear call, values can overlap the other calls; tested in HMLE shEcad cells
Beta apoptosis: beta cell apoptosis inhibition; 0.8% of 300,000 active; INS-1E cytokine-induced death, ATP luminescence, 48 h; percent of positive-control rescue, neutral wells zero; protection from apoptosis, % (concentration not given with the values); AID 435005;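 active = Every replicate reaches about 75%, or at least half do and their mean reaches it too, limit read from the data; inconclusive = At least half of replicates reach the limit but their mean does not; inactive = Under half of replicates reach the limit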;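 also: 0% = cytokine-treated negative control wells and 100% = positive control rescue; higher means more ATP so stronger rescue from cytokine killing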
Active calls of the source: *; ? = inconclusive; · = no result shown.

SMILES | Calb FLC | MPTP block | SKKanGAS inh | Mdm2-MdmX inh | CSC inhib | Beta apoptosis
C/C(=N\NC(=O)c1ccccc1F)c1cccc(NC(=O)c2ccccc2)c1 | -14 | -4 | 4 | 5 | · | 0
CC1(C(=O)OCC(=O)N2c3ccccc3Sc3ccccc32)CC1(Cl)Cl (configuration not stated) | 44 | 3 | 25 | 23 | 57 | 89*
COc1ccc(OC)c(NC(=O)CC2SC(=Nc3ccc(F)cc3)N(CCC3=CCCCC3)C2=O)c1 (configuration not stated) | 5 | 4 | 10 | 21 | 26 | 27
O=C(Nc1ccc(O)cc1)c1cccc(Oc2ccc([N+](=O)[O-])cc2)c1 | -4 | 0 | 11 | 5 | · | 1
COc1cc(C(=O)OCc2cc(=O)c(O)co2)ccc1OC(F)F | 102* | -1 | -5 | -2 | 13 | 11
O=C(Cn1cnc2ccccc2c1=O)c1c[nH]c2ccccc12 | -3 | -2 | -11 | -33 | -2 | -2
O=C(Cc1ccc(Cl)cc1)NNC(=S)NC(=O)c1cccs1 | 109* | -1 | 82* | 31 | 13 | 63
C(/CCc1ccccc1)=N\Nc1nc2ccccc2[nH]1 | -17 | -1 | 4 | 45 | -2 | 88*
CC(C)OCCCNC(=O)C1CC(=O)N(CCc2ccccc2)C1 (configuration not stated) | 0 | 3 | 0 | 4 | -17 | -10
CN1C(=O)/C(=C/c2cn(CC(=O)N3CCCCC3)c3ccccc23)NC1=S | 112* | 1 | · | 11 | -1 | 2
CCn1c(C)nc2cc(C(=O)N/N=C/c3ccc(O)c(O)c3O)ccc21 | 76* | 1 | -3 | · | · | ·
O=C(CN1C(=O)CCC1=O)NNc1ccc2ccccc2c1 | 100* | -1 | 12 | 18 | 14 | -9
COc1ccc(Nc2nc(OC)nc(OC)n2)cc1 | 9 | -2 | -2 | -3 | -5 | ·
CN1N=C(C(=O)N2CCCC(Nc3ccc(F)c(F)c3)C2)CCC1=O (configuration not stated) | -7 | -1 | 1 | -8 | -16 | ·
COc1ccc(Cn2nnc3ccccc32)cc1 | -19 | -1 | -2 | 16 | 8 | -5
COc1cccc(CNCC(O)(c2ccc(Cl)cc2)c2ccc(Cl)cc2)c1 | -19 | 4 | 84* | 10 | -9 | -6
O=C(CCS(=O)(=O)c1ccccc1)Nc1nnc(C(F)(F)F)s1 | 97* | 1 | -1 | -9 | 10 | -3
CCCCCC(=O)NNC(=O)c1c(O)c2ccccc2n(CC)c1=O | 36 | 2 | 94* | 48 | 2 | -1
Cc1ccc(C2=NNC3(CCOC(C)(C)C3)S2)cc1 (configuration not stated) | 95* | 0 | -10 | -56 | -5 | 9
CCN(CC)CCCn1c(=S)[nH]c2ccc(Cl)cc2c1=O | 2 | 0 | -4 | 13 | · | 1
CCOC(=O)C1=C(C)N=c2s/c(=C\c3cccc(OCC(=O)O)c3)c(=O)n2C1c1ccccc1 (configuration not stated) | 1 | 0 | 27 | -5 | · | ·
S=C(NCc1ccncc1)Nc1ccc(Br)cc1 | 0 | 1 | 10 | 29 | 6 | 2
Cc1nc(N2CCC(C)CC2)c2c(C)c(C(=O)Nc3ccccc3C(F)(F)F)sc2n1 | -3 | 5 | 58* | 7 | 44 | 1
O=C1C=C(c2ccc(Cl)c(C(F)(F)F)c2)C[C@@H](c2ccc(Cl)cc2)C1 | · | 1 | · | 32 | 116* | 0
O=[N+]([O-])c1ccc(Nc2nc(NC3CCCCC3)nc(N3CCCC3)n2)cc1 | 19 | 2 | 83* | 34 | · | 50
SMILES | Calb FLC | MPTP block | SKKanGAS inh | Mdm2-MdmX inh | CSC inhib | Beta apoptosis
COc1ccc2c(c1)CCc1c(C(=O)N3CC4(C)CC3CC(C)(C)C4)noc1-2 (configuration not stated) | -10 | 4 | 17 | 21 | 95* | -2
CC(=O)c1ccc(OCC(=O)N2CCCC2c2ccc3c(c2)OCCCO3)cc1 (configuration not stated) | · | -1 | · | 13 | -3 | -17
Cc1nnc(SCC(=O)N2N=C(c3ccc(Cl)cc3)CC2c2ccco2)[nH]c1=O (configuration not stated) | -11 | 1 | 5 | -1 | -8 | -8
COC(=O)c1ccccc1N1C(=O)[C@@H]2C(c3ccc(F)cc3)=NO[C@@H]2C1=O | 13 | -1 | 0 | 17 | -2 | -7
Fc1ccc(NC(=S)N2CCn3cccc3C2c2cccnc2)cc1 (configuration not stated) | -34 | 4 | 3 | -1 | 6 | -15
CCCc1nc2ccccc2c(C(=O)OCC(=O)N2CCc3ccccc32)c1CC | 10 | 2 | 23 | 10 | 83* | -9
CCOC(=O)c1sc(Nc2nc3c(OC)cccc3s2)nc1C | 78* | 7 | 11 | 3 | 32 | 21
CSc1nc2nccc(-c3ccc(-c4ccccc4)cc3)n2n1 | 2 | -1 | 72* | 25 | -5 | 3
O=C(CCC(=O)Nc1ccc(F)cc1)N/N=C/c1cc([N+](=O)[O-])ccc1O | -14 | 3 | -1 | 7 | 17 | 2
O=C(O)c1ccc(N=Nc2c(O)[nH]c3ccc(Br)cc23)cc1 | 37 | -2 | 71* | 6 | -1 | 6
COc1ccc(CN2C(=O)C(CC(=O)NCCCN(C)C)CC(C(=O)N(C(C)C)C(C)C)=C2C)cc1 (configuration not stated) | · | 0 | · | · | · | ·
C/C(=N\N=C(/N)SC1CC(=O)N(c2ccc(Br)cc2)C1=O)c1cccs1 (configuration not stated) | 65 | 2 | 98* | -25 | 47 | -12
Cc1oc(CC(C)C)cc1C(=O)Nc1cccc2ccccc12 | 19 | 4 | 21 | 26 | 80* | -4
CCC(c1nnnn1C(C)(C)C)N1CCN(c2cc(Cl)ccc2C)CC1 (configuration not stated) | 10 | 1 | 8 | 14 | 1 | -3
CC(C)Cc1csc(NC(=O)c2ccccc2Cl)c1C(=O)O | 1 | -1 | 31 | 29 | 24 | -9
CCOC(=O)c1sc(NC(=O)c2ccco2)c(C#N)c1C | 21 | 9 | -4 | -15 | 14 | 17
CCCC(c1nnnn1CC1CCCO1)N1CCN(c2cc(Cl)ccc2C)CC1 (configuration not stated) | 16 | -2 | -7 | 20 | 99* | 3
O=C(CSc1nc2ccccc2o1)Nc1ccccc1N1CCCCCC1 | -25 | 12 | 59* | -1 | 38 | -4
CC(C)(C)C(=O)/C=C/c1ccc(Oc2ccccc2)cc1 | -10 | 1 | 6 | · | 11 | 7
CCCCCCc1c(C)nc(-n2[nH]c(C)c(CCO)c2=O)[nH]c1=O | 93* | 0 | 11 | 10 | -6 | 3
COC(=O)c1ccc(C)c(NC(=O)c2c(-c3ccccc3)noc2C)c1 | -5 | -2 | -8 | -2 | -6 | 6
Cc1ccc(-n2ncc3c(N4CCCC4)ncnc32)c(C)c1 | 36 | -1 | 1 | -9 | -6 | ·
Cc1ccc(C(=O)NC(=S)N(C)C2CCCCC2)cc1Br | 2 | -2 | 85* | 33 | 23 | 8
COc1ccc(NC(=O)c2cc(-c3ccccc3OC)on2)cc1 | -16 | 0 | -2 | · | 80* | 9
CC(C)NC(=O)c1cnc(N2CCN(c3ccccn3)CC2)c2ccccc12 | 0 | -1 | -8 | -5 | 4 | 1
CCC1C(=O)N=C(SCC(=O)Nc2cccc3ccccc23)NC1=O (configuration not stated) | -1 | -2 | 5 | -7 | -17 | ·
